Records with an inconclusive call do not appear. Entries that show only a call come without a potency. A number with no mark means an inactive call. Calls of active or inactive are those of the source. Calls come from the whole dose curve.

A short description of this test: p53 small molecule agonists, cell-based qHTS assay: qHTS cell viability counter screen (AID 1963581). Note: nearly all actives have a fitted effect of over 45% in size. The conditions noted are these: p53RE-bla HCT-116 viability, ATP luminescence, 16 h; series mostly up to 66 µM. An excerpt: National Center for Advancing Translational Sciences [NCATS]
Division of Preclinical Innovation [DPI]
U.S. Environmental Protection Agency [EPA]
National Institutes of Environmental Health Sciences [NIEHS]
National Toxicology Program [NTP]
U.S. Food and Drug Administration [FDA]
p53, a tumor suppressor protein, is activated following cellular insult, including DNA damage and other cellular stresses. The activation of p53 regulates cell fate by inducing DNA repair, cell cycle arrest, apoptosis, or cellular senescence. The activation of p53, therefore, is a good indicator of DNA damage and other cellular stresses. The CellSensor p53RE-bla HCT-116 cell line (Invitrogen) contains a stably integrated beta-lactamase reporter gene under control of the p53 response elements. The activation of the reporter gene under culture conditions can be detected by fluorescence intensity. This cell line was used to screen the Tox21 compound library in a 1536-well plate format and to identify agonists that activate the p53 signaling pathway. The cytotoxicity of the Tox21 compound library against the p53 RE-bla HCT-116 cell line was tested in parallel by measuring the intra cellular ATP content in the same wells.
Tox21 Assay Protocol Summary:
The p53RE-bla cells were dispensed at 4,000 cells/5 ul/well in 1536-well black wall/clear bottom plates using a Multidrop dispenser. After the assay plates were incubated at a 37 C/5% CO2 incubator for 5 hours, 23 nL of compounds dissolved in DMSO, positive controls or DMSO only was transferred to the assay plate by a pin tool. The plates were incubated at 37 C for 16 hours. After 1 uL of LiveBLAzerTM B/G FRET substrate was added using a Flying Reagent Dispenser, the plates were incubated at room temperature for 2 hours, and fluorescence intensity was measured by an Envision plate reader. For cell viability readout that measures cytotoxicity, 4 ul/well of CellTiter-Glo reagent was added into the assay plates using a Flying Reagent Dispenser. After 30 min incubation at room temperature, the luminescence intensity in the plates was measured using a ViewLux plate reader.
Background: Quantitative high-throughput screening tests each substance at several concentrations.
Take `CC1(C)S[C@@H]2[C@H](NC(=O)Cc3ccccc3)C(=O)N2[C@H]1C(=O)O` (tested in a mixture with another compound): the Potency result is “inactive”. As for `C=COCC1CCC(CO)CC1` (stereo not given), the Potency result is “inactive”. Still for that read-out and setting: with `C=C(C)C1CC=C(C)C(O)C1` (stereo not given) the entry was “inactive”; with `COC(C)OC`, “inactive”. As for `O=C(O)CCC(=O)OC[C@@H](NC(=O)C(Cl)Cl)[C@H](O)c1ccc([N+](=O)[O-])cc1`, the Potency result is “inactive”. Still for that read-out and setting: next, `OC(CCN1CCCC1)(c1ccccc1)C1CCCCC1` (stereo not given): “inactive”; `CC(C)NCC(O)COc1ccc(COCCOC(C)C)cc1` (stereo not given): “inactive”. With `CCCN1C[C@H](CSC)C[C@@H]2c3cccc4[nH]cc(c34)C[C@H]21`, the Potency result is “inactive”. With `CCOC(=O)c1c(N)sc2c1CCN(Cc1ccccc1)C2`, the Potency result was “inactive”. On the same count and under the same terms, with `COCCCN1CCC(NC(=O)c2cc(Cl)c(N)c3c2OCC3)CC1` the entry was “inactive”.

Regarding `O=C1c2ccccc2C(=O)C1c1nc2ccccc2c(Br)c1O`, the Potency entry is “inactive”. On the same count and under the same terms, next, `CCCCCCC(O)CO` (stereo not given): “inactive”; `COc1cccc(O)c1O`: “inactive”. On the same count and under the same terms, with `N=C1C=CC(=C(c2ccc(N)cc2)c2ccc(N)cc2)C=C1` the entry was “inactive”; with `O=S1OCCO1`, “inactive”. The same measure, in the same setting: next, `Nc1c2c(nc3ccccc13)CCCC2O` (stereo not given): “inactive”; `COC(=O)N/N=C/c1c[n+]([O-])c2ccccc2[n+]1[O-]`: “inactive”.

For the molecule `CCCCCCCC(=O)Oc1c(Br)cc(C#N)cc1Br`, the Potency result was “inactive”. Same read-out and setting: with `CC(C)(C)NC[C@H](O)COc1cccc2c1CCCC2=O` the entry was “inactive”; with `O[C@@H](COc1cccc2ncccc12)CN1CCN(C2c3ccccc3[C@@H]3[C@H](c4ccccc42)C3(F)F)CC1` (stereo not given in full), “inactive”. Turning to `CCCCCc1ccco1`, the Potency entry was “inactive”.

Regarding `COc1cc2nc(Cl)nc(N)c2cc1OC`, the Potency entry is “inactive”.

With `CCOC(=O)/C=C/C(=O)O`, the Potency entry is “inactive”. With `CCCCCCCCCCCCCC=O`, the activity change, negative = cytotoxicity is -2.03% [at 5.99 µM]. In the case of `O=C(O)c1cc(O)c2ccccc2c1O`, the Potency result was “inactive”.

As for `CC(C)=CCC/C(C)=C/CC/C(C)=C/CCC(=O)OC/C=C(\C)CCC=C(C)C`, the Potency result is “inactive”. On to `Cc1cc(=O)[nH]c(=O)[nH]1`, for which the Potency result is “inactive”. Turning to `COc1ccc(-c2cc(=O)c3c(O)cc(O[C@@H]4O[C@H](CO[C@@H]5O[C@@H](C)[C@H](O)[C@@H](O)[C@H]5O)[C@@H](O)[C@H](O)[C@H]4O)cc3o2)cc1O`, the Potency entry is “inactive”. Same read-out and setting: with `COC(=O)c1cccc(Cl)c1` the entry was “inactive”. `CCc1cc(S(=O)(=O)O)c2cc(C(C)C)cccc1-2`: the Potency entry was “inactive”.

For the molecule `C=CC(=O)OCCOC(=O)CCC(=O)O`, the Potency result was “inactive”. Consider `CCCCCCCCSCc1cc(C)c(O)c(CSCCCCCCCC)c1`, for which the Potency entry was “inactive”.

Consider `COC(=O)CCc1ccc(OCC(O)CNC(C)C)cc1` (stereo not given), for which the Potency entry was “inactive”. Still for that read-out and setting: next, `COc1ccc(C2C(=O)c3ccccc3C2=O)cc1`: “inactive”; `CC(c1cc(C(C)(C)C)cc(C(C)(C)C)c1O)c1cc(C(C)(C)C)cc(C(C)(C)C)c1O`: “inactive”; `CC(C)CCCCCCc1ccc(OCCOCCO)cc1`: “inactive”. As for `O=c1[nH]c(=O)c2[nH]c(=O)[nH]c2[nH]1`, the activity change, negative = cytotoxicity is -12.2% [at 5.99 µM]. Turning to `CCCCOCCOC(=O)COc1cc(Cl)c(Cl)cc1Cl`, the Potency result is “inactive”. The same measure, in the same setting: next, `O=C(O)c1ccccc1NCCc1ccccc1`: “inactive”; `O=CNNC=O`: “inactive”.

The record behind these values is PubChem BioAssay (Tox21).
